We go through 31 compounds from PubChem BioAssay (NCATS).

For the test, the target named is Cellular tumor antigen p53 (Homo sapiens) (UniProt P04637). Nature of the test: Primary qHTS for small molecule compounds that upregulate eGFP-tagged delta133p53alpha (in N-terminal) cells. (AID 2060322). Also: nearly all actives have a fitted effect of over 75% in size.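 As to activation: series mostly up to about 56 µM; 0% = DMSO vehicle and 100% = reference activator.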 The settings on record: NCI-H358 eGFP-delta133p53alpha fluorescence, 24 h; activation: stronger effect = higher value. An outline of the steps: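 NCI-H358 cells pre-induced 24 h with 10 ng/ml doxycycline for eGFP-delta133p53alpha, plated dox-free and exposed 24 h at 37C to titrated compounds. Fixed, Hoechst-stained; gated GFP peak intensity by laser scanning cytometry, normalized to DMSO (0%) and 57.5 uM 5-azacytidine (100%).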
Cellular tumor antigen p53 (Homo sapiens), sequence (P04637 whole entry, looked up): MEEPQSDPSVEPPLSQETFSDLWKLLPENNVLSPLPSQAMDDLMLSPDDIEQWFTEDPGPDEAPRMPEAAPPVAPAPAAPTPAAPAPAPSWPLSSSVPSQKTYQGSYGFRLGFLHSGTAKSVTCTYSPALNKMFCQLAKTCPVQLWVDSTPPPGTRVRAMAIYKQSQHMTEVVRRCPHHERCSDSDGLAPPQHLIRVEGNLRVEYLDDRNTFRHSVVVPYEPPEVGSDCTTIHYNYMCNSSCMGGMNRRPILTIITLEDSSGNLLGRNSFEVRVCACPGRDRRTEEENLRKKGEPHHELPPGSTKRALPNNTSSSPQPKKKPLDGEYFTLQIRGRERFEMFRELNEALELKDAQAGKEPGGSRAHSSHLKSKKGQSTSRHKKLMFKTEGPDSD
In general terms: qHTS replaces the single test concentration by a dilution series.

Several values for one entry are separate records, joined by “and”; a condition that tells them apart may be missing. Equal values may be shown once. Records with an inconclusive call do not appear. Values without a mark were called inactive. Activity calls are given as the source filed them. Calls follow the shape of the dose curve; as a rule, active = well fitted activation curve with a large enough effect; inconclusive = small, poorly fitted or top-dose-only effect; inactive = no such curve, though single readings can be large or run the other way.
Potency is read from the fitted curve at half-maximal effect.

On to `CC(C)(C)NCC(O)COc1ccccc1OCC1CCCO1` (stereo unspecified), for which the activation was 10.9%.
Still for that read-out and setting: next, `CC(C)OC(=O)[C@H](C)N[P@](=O)(OC[C@H]1O[C@@H](n2ccc(=O)[nH]c2=O)[C@](C)(F)[C@H]1O)Oc1ccccc1`: 15%; `CC(NC(CCc1ccccc1)C(=O)O)C(=O)N1C(=O)N(C)CC1C(=O)O` (stereo unspecified): -13.4%; `CN(C(=O)C(Cl)Cl)c1ccc(OC(=O)c2ccco2)cc1`: 5.02%.
For the compound `C[C@H]1C[C@@H]2[C@@H]([C@@H](O)C[C@@]3(C)[C@H]2CC[C@]3(O)C(=O)CO)[C@@]2(C)C=CC(=O)C=C12`, the activation is -16.2%.
In the case of `COc1ccc([C@@H]2CC(=O)c3c(O)cc(O[C@@H]4O[C@H](CO[C@@H]5O[C@@H](C)[C@H](O)[C@@H](O)[C@@H]5O)[C@@H](O)[C@H](O)[C@@H]4O)cc3O2)cc1O`, the activation was 4.43% and 6.54%.
Same read-out and setting: the same measure for `C=CS(=O)(=O)N1CCCN(c2cc(NCCC(=O)O)nc(-c3ccccn3)n2)CC1`: -4.47%.
On to `COc1cc(NC(C)CCCN)c2ncccc2c1` (stereo unspecified), for which the Potency was 24.6 µM (active).
On to `CC(C)N(CC[C@H](c1ccccc1)c1cc(CO)ccc1O)C(C)C`, for which the activation was 16.8%.
Take `CC1=C(C(=O)O)N2C(=O)[C@@H](NC(=O)[C@H](N)c3ccc(O)cc3)[C@H]2SC1`: the activation is 0%.
Still for that read-out and setting: next, `CCC=CC[C@H]1C(=O)CC[C@@H]1CC(=O)OC`: 10.3%; `C[C@@]12C[C@@]3(O)O[C@@H](O1)[C@]1(COC(=O)c4ccccc4)[C@@H]3C[C@@]12O[C@@H]1O[C@H](CO)[C@@H](O)[C@H](O)[C@@H]1O`: 35.7%; `CO[C@@H]1[C@@H](O[C@@H]2O[C@H](C)[C@@H](O[C@H]3C[C@@](C)(O)[C@@H](O)[C@H](C)O3)[C@H](N(C)C)[C@H]2O)[C@@H](CC=O)C[C@@H](C)[C@@H](O[C@@H]2CC[C@H](N(C)C)[C@@H](C)O2)/C=C/C=C/C[C@@H](C)OC(=O)C[C@H]1OC(C)=O`: -19.8%.
Still for that read-out and setting: the same measure for `Cn1c(=O)c2c(ncn2CC(=O)O)n(C)c1=O`: 1.69%.
Same read-out and setting: the same measure for `CN1CCN(CCC(=O)N2c3ccccc3Sc3ccc(C(F)(F)F)cc32)CC1`: 18.6%.
Take `COC(=O)N[C@H](C(=O)N1CCC[C@@H]1c1ncc(-c2ccc(-c3ccc(-c4cnc([C@@H]5CCCN5C(=O)[C@@H](NC(=O)OC)C(C)C)[nH]4)cc3)cc2)[nH]1)C(C)C`: the activation was 77.3%.
As for `NC(=O)NC(=O)Cc1ccccc1`, the activation was -10%.
Take `CC(C)(C)C(=O)OCOC(=O)[C@@H]1N2C(=O)[C@@H](NC(=O)[C@H](N)c3ccccc3)[C@H]2SC1(C)C`: the activation was 7.53%.
The same measure, in the same setting: next, `N#CC(=C1Nc2ccccc2S1)c1ccnc(OCc2ccc(CN3CCOCC3)cc2)n1`: -32.5%; `CC1(C)S[C@@H]2[C@H](N=CN3CCCCCC3)C(=O)N2[C@H]1C(=O)O`: -11.9%.
As for `Cc1[nH]c(C=C2C(=O)Nc3ccc(S(=O)(=O)N(C)c4cccc(Cl)c4)cc32)c(C)c1C(=O)N1CCN(C)CC1`, the Potency is 6.11 µM (active).
Take `C=CCNc1c(O)cc2c(O)c1C[C@@H](C)C[C@H](OC)[C@@H](O)[C@@H](C)C=C(C)[C@H](OC(N)=O)[C@@H](OC)C=CC=C(C)C(=O)N2`: the activation is 1.58%.
For the compound `Fc1ccc(C(c2ccc(F)cc2)N2CCNCC2)cc1`, the activation is -8.47%.
Still for that read-out and setting: the same measure for `CC(C)=C(C#N)C(=O)N1CCCN(c2cc(NCCC(=O)O)nc(-c3ccccn3)n2)CC1`: 3.35%.
On the same count and under the same terms, the same measure for `CC(=O)OC(C)OC(=O)C(C)c1ccc(-c2ccccc2)c(F)c1` (stereo unspecified): -24.3%; for `CCOC(=O)c1cccc(N)c1`: -1.67%; for `O=c1[nH]c(=O)n([C@H]2C[C@@H](O)[C@@H](CO)O2)cc1C=CBr`: 11.1%.
Still for that read-out and setting: the same measure for `CCOC(=O)[C@H](CCc1ccccc1)N[C@@H](C)C(=O)N1Cc2cc(OC)c(OC)cc2C[C@H]1C(=O)O`: -5.86%.
As for `COc1cc(OC)nc(O[C@H](C(=O)O)C(OC)(c2ccccc2)c2ccccc2)n1`, the activation is -22%.
Regarding `CCNC(=O)CCCC=CC[C@@H]1[C@H](C=CC(O)CCc2ccccc2)[C@@H](O)C[C@@H]1O` (stereo partly specified), the activation was -2.33%.
For `Cc1ccc([C@@H]2O[C@H](CO)[C@@H](O)[C@H](O)[C@@H]2O)cc1Cc1ccc(-c2ccc(F)cc2)s1`, the activation is -12.3%.
